This is an account of results in PubChem BioAssay (Tox21).

Inconclusive results are not listed. A call without a number means that no potency is given here. Values without a mark were called inactive. The source made the active and inactive calls. Unless noted, calls follow the shape of the full dose curve.

Beta-2 adrenergic receptor (Homo sapiens), sequence (P07550 whole entry, looked up): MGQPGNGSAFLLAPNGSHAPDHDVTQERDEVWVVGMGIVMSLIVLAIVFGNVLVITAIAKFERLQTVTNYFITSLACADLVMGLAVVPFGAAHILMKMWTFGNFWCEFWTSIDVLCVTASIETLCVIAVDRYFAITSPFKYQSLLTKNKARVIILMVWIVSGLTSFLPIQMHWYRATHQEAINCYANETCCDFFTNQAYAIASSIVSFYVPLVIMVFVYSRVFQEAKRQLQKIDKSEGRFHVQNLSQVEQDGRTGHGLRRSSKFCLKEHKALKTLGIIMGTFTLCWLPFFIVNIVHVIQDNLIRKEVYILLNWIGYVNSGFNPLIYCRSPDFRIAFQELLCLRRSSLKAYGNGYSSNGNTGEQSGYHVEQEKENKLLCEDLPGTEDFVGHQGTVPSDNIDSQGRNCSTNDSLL

System in the first experiment: not listed separately
Kind of experiment: cAMP Responsive Elements (CRE) small molecule antagonists, cell-based qHTS assay (AID 1963591; active = well fitted inhibition curve with a large enough effect in the signal ratio in the repeat runs, not every such curve was filed as active; the % refers to the signal ratio). The settings on record: CRE-bla HEK293T, beta-lactamase FRET ratio; series mostly up to 92.4 µM. In short, it runs like this: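 Antagonist mode: test compounds are co-incubated with the adenylyl cyclase activator NKH477 (0.25 uM final) on CRE-bla HEK293T cells for 3 h at 37 °C, followed by LiveBLAzer substrate loading.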
Consider `C=COC(C)=O`, for which the Potency entry is “inactive”.

For the molecule `CCCCCl`, the Potency entry is “inactive”.

For the molecule `OC(c1ccc(F)cc1)(c1cncnc1)c1ccccc1Cl` (stereo not given), the Potency result was “inactive”.

For `NNCCO`, the Potency result is “inactive”.

Regarding `C[N+]1(C)[C@@H]2CC[C@H]1CC(OC(=O)C(CO)c1ccccc1)C2` (stereo not given in full), the Potency result was “inactive”.

Take `O=S(=O)(Cl)c1ccccc1`: the Potency result is “inactive”.

For the molecule `O=Cc1ccc2c(c1)OCO2`, the Potency entry is “inactive”.

Regarding `CC(Oc1cccc(Cl)c1)C(=O)O` (stereo not given), the Potency entry is “inactive”.

For `CCCSP(=S)(OCC)Oc1ccc(Cl)cc1Cl` (stereo not given), the Potency entry is “inactive”.

As for `CCC(CC)(CNC(=O)CCCO)c1cccc(OC)c1`, the Potency result is “inactive”.

Take `Cc1cnc2c(C(=O)O)c(Cl)ccc2c1`: the Potency result was “inactive”.

As for `CC[C@@H](CO)NC(=O)[C@@H]1C=C2c3cccc4[nH]cc(c34)C[C@H]2N(C)C1`, the Potency result is “inactive”.

With `CC(C)C(=O)Cl`, the Potency result is “inactive”.

`CN(C)c1ccc(N)cc1`: the Potency entry was “inactive”.

For the molecule `CCOc1ccc(C(C)(C)COCc2cccc(Oc3ccccc3)c2)cc1`, the Potency entry is “inactive”.

With `O=[Se]=O`, the Potency entry was “inactive”.

`O=C(N[C@H]1N=C(c2ccccc2F)c2cccc3c2N(CC3)C1=O)c1cc2ccccc2[nH]1`: the Potency entry was “inactive”.

With `CCC1(C2=NCCN2)Cc2ccccc2O1` (stereo not given), the Potency entry is “inactive”.

As for `ClSC(Cl)(Cl)Cl`, the Potency entry was “inactive”.

As for `Nc1ccc2c(c1)Cc1ccccc1-2`, the Potency entry is “inactive”.

Regarding `COC(=O)c1ccccc1S(=O)(=O)NC(=O)N(C)c1nc(C)nc(OC)n1`, the Potency result is “inactive”.

Turning to `CC(Cc1ccccc1)NCc1ccccc1Cl` (stereo not given), the Potency result was “inactive”.

With `CNN`, the Potency result is “inactive”.

On to `FC(F)OC(F)(F)C(F)Cl` (stereo not given), for which the Potency entry is “inactive”.

The target in a further experiment is Beta-2 adrenergic receptor (Homo sapiens) (UniProt P07550). As to the kind of experiment: Adrenergic beta2 receptor (ADRB2) small molecule antagonists, cell-based qHTS assay (AID 1963592). Also: nearly all actives have a fitted effect of over 50% in size. Also: potency is read from the fitted curve at half-maximal effect. Conditions: CHO-ADRB2 cells, isoproterenol-stimulated cAMP HTRF ratio, 0.5 h; series mostly up to 92.4 µM. A digest of the protocol:
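Cells (CHO, stable ADRB2 overexpression) incubated 18-20hr at 37C; compounds added from DMSO; agonist mix (1nM isoproterenol, 100uM IBMX, 25uM Ro-20-1724) added; 0.5hr RT; d2-cAMP and anti-cAMP-cryptate added; 1hr RT; 665/615 nm read.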
As to `C=COC(C)=O`, the Potency entry is “inactive”.

Consider `CCCCCl`, for which the Potency entry was “inactive”.

As to `OC(c1ccc(F)cc1)(c1cncnc1)c1ccccc1Cl` (stereo not given), the Potency entry is “inactive”.

As for `CCOC(=O)OC1=C(c2cc(C)ccc2C)C(=O)NC12CCC(OC)CC2` (stereo not given), the Potency entry was “inactive”.

In the case of `NNCCO`, the Potency entry is “inactive”.

As for `C[N+]1(C)[C@@H]2CC[C@H]1CC(OC(=O)C(CO)c1ccccc1)C2` (stereo not given in full), the Potency entry was “inactive”.

On to `Nc1c(Br)cc(Br)c2c1C(=O)c1ccccc1C2=O`, for which the activity change, negative = inhibition was 17.4% [at 19 µM].

For the molecule `Cc1nnc2n1-c1sc(CCC(=O)N3CCOCC3)cc1C(c1ccccc1Cl)=NC2`, the Potency was 29.8 µM (active).

Take `O=Cc1ccc2c(c1)OCO2`: the Potency entry was “inactive”.

For `CC(Oc1cccc(Cl)c1)C(=O)O` (stereo not given), the Potency entry is “inactive”.

Take `CCCSP(=S)(OCC)Oc1ccc(Cl)cc1Cl` (stereo not given): the Potency result is “inactive”.

In the case of `CC(C)(C)c1cc([N+](=O)[O-])cc([N+](=O)[O-])c1O`, the Potency entry was “inactive”.

Regarding `Cc1cnc2c(C(=O)O)c(Cl)ccc2c1`, the Potency entry was “inactive”.

Regarding `CC(C)C(=O)Cl`, the Potency entry is “inactive”.

In the case of `CCOc1ccc(C(C)(C)COCc2cccc(Oc3ccccc3)c2)cc1`, the Potency result is “inactive”.

On to `O=[Se]=O`, for which the Potency result is “inactive”.

For `O=C(N[C@H]1N=C(c2ccccc2F)c2cccc3c2N(CC3)C1=O)c1cc2ccccc2[nH]1`, the Potency result was “inactive”.

For the molecule `CCC1(C2=NCCN2)Cc2ccccc2O1` (stereo not given), the Potency result was “inactive”.

Turning to `ClSC(Cl)(Cl)Cl`, the Potency result was “inactive”.

In the case of `CCOP(=S)(OCC)Oc1cc(C)nc(N(CC)CC)n1`, the Potency entry was “inactive”.

Take `C[C@@H]1CC2=CC(=O)CC[C@@H]2[C@H]2CC[C@@]3(C)[C@@H](CC[C@]3(C)O)[C@@H]21`: the Potency entry was “inactive”.

As to `COC(=O)c1ccccc1S(=O)(=O)NC(=O)N(C)c1nc(C)nc(OC)n1`, the Potency entry is “inactive”.

Consider `CC(C)(C)c1ccc(CSc2cnn(C(C)(C)C)c(=O)c2Cl)cc1`, for which the Potency entry is “inactive”.

On to `CNN`, for which the Potency entry was “inactive”.

`C=CCOC(C)=O`: the Potency entry was “inactive”.

Consider `Cc1ccc(-c2c(Cl)nc(C#N)n2S(=O)(=O)N(C)C)cc1`, for which the Potency entry was “inactive”.

As for `FC(F)OC(F)(F)C(F)Cl` (stereo not given), the Potency entry is “inactive”.

Another experiment shares this target. Kind of experiment: Adrenergic beta2 receptor (ADRB2) small molecule agonists, cell-based qHTS assay (AID 1963593).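 Also: CHO cells stably overexpressing human ADRB2.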 The settings on record: CHO-ADRB2 cells, cAMP HTRF, 30 min; series mostly up to 92.4 µM. In short, it runs like this:
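CHO cells stably over-expressing ADRB2 were plated overnight at 37C, then dosed with compounds plus a stimulation mix containing 100uM IBMX and 25uM Ro-20-1724 for 0.5hr at room temperature. cAMP was measured by HTRF competition, 1hr.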
(In qHTS, concentration-response curves come from the screen itself.)
Consider `OC(c1ccc(F)cc1)(c1cncnc1)c1ccccc1Cl` (stereo not given), for which the Potency result is “inactive”.

Consider `CCOC(=O)OC1=C(c2cc(C)ccc2C)C(=O)NC12CCC(OC)CC2` (stereo not given), for which the Potency entry is “inactive”.

Turning to `NNCCO`, the Potency entry was “inactive”.

With `CC(Oc1cccc(Cl)c1)C(=O)O` (stereo not given), the Potency entry was “inactive”.

With `CCCSP(=S)(OCC)Oc1ccc(Cl)cc1Cl` (stereo not given), the Potency result is “inactive”.

Consider `Cc1cnc2c(C(=O)O)c(Cl)ccc2c1`, for which the Potency entry was “inactive”.

In the case of `CC[C@H](C)[C@H]1O[C@]2(C=C[C@@H]1C)C[C@@H]1C[C@@H](C/C=C(\C)[C@@H](O[C@H]3C[C@H](OC)[C@@H](O[C@H]4C[C@H](OC)[C@@H](O)[C@H](C)O4)[C@H](C)O3)[C@@H](C)/C=C/C=C3\CO[C@@H]4[C@H](O)C(C)=C[C@@H](C(=O)O1)[C@]34O)O2`, the Potency result is “inactive”.

As to `O=C(N[C@H]1N=C(c2ccccc2F)c2cccc3c2N(CC3)C1=O)c1cc2ccccc2[nH]1`, the Potency entry is “inactive”.

As for `N#Cc1cc(I)c(O)c(I)c1`, the Potency entry is “inactive”.

For the molecule `CCC1(C2=NCCN2)Cc2ccccc2O1` (stereo not given), the Potency entry is “inactive”.

With `ClSC(Cl)(Cl)Cl`, the Potency entry was “inactive”.

Turning to `CCOP(=S)(OCC)Oc1cc(C)nc(N(CC)CC)n1`, the Potency entry is “inactive”.

Take `Nc1ccc2c(c1)Cc1ccccc1-2`: the Potency entry is “inactive”.

Regarding `CC(C)(C)c1ccc(CSc2cnn(C(C)(C)C)c(=O)c2Cl)cc1`, the Potency result was “inactive”.

In the case of `FC(F)OC(F)(F)C(F)Cl` (stereo not given), the Potency result is “inactive”.

In the next experiment the target is D(2) dopamine receptor (Homo sapiens) (UniProt P14416). Kind of experiment: Dopamine D2 receptor (DRD2) small molecule agonists, cell-based qHTS assay (AID 1963594). Also: nearly all actives have a fitted effect of over 35% in size. Also: potency is read from the fitted curve at half-maximal effect. The settings on record: HEK293-DRD2 cAMP HTRF, agonist mode, 30 min; series mostly up to 92.4 µM. A digest of the protocol: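 HEK293 cells stably expressing human DRD2, pre-treated with PDE inhibitor Ro20-1724 (0.1 mM final) and compound 10 min at room temperature, then stimulated with NKH477 (200nM […]) for 30 min. cAMP read by HTRF (665/620 nm).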
D(2) dopamine receptor (Homo sapiens), sequence (P14416 whole entry, looked up): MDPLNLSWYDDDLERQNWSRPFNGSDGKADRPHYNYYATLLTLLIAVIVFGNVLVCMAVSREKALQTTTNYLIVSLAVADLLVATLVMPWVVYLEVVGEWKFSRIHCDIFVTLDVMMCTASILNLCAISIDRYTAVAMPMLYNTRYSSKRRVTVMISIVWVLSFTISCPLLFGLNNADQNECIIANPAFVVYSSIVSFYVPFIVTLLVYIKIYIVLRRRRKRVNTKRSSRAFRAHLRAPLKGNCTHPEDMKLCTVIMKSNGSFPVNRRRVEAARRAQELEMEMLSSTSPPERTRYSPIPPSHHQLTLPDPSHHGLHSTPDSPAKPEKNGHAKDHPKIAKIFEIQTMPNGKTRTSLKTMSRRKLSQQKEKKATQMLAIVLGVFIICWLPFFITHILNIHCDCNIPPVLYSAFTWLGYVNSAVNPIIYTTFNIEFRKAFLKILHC
On to `C=COC(C)=O`, for which the Potency result was “inactive”.

With `CCCCCl`, the Potency result is “inactive”.

On to `OC(c1ccc(F)cc1)(c1cncnc1)c1ccccc1Cl` (stereo not given), for which the Potency entry was “inactive”.

As to `CCOC(=O)OC1=C(c2cc(C)ccc2C)C(=O)NC12CCC(OC)CC2` (stereo not given), the Potency entry was “inactive”.

As to `NNCCO`, the Potency entry is “inactive”.

Consider `C[N+]1(C)[C@@H]2CC[C@H]1CC(OC(=O)C(CO)c1ccccc1)C2` (stereo not given in full), for which the Potency result is “inactive”.

For the molecule `O=CC(Br)(Br)Br`, the Potency entry is “inactive”.

Consider `Nc1c(Br)cc(Br)c2c1C(=O)c1ccccc1C2=O`, for which the activation was -0.116% [at 19 µM].

Take `O=S(=O)(Cl)c1ccccc1`: the Potency entry was “inactive”.

On to `Cc1nnc2n1-c1sc(CCC(=O)N3CCOCC3)cc1C(c1ccccc1Cl)=NC2`, for which the Potency result is “inactive”.

With `O=Cc1ccc2c(c1)OCO2`, the Potency entry was “inactive”.

Turning to `CC(Oc1cccc(Cl)c1)C(=O)O` (stereo not given), the Potency entry is “inactive”.

With `N#CC(CCc1ccc(Cl)cc1)(Cn1cncn1)c1ccccc1` (stereo not given), the Potency entry was “inactive”.

Regarding `CCCSP(=S)(OCC)Oc1ccc(Cl)cc1Cl` (stereo not given), the Potency entry is “inactive”.

For `CCC(CC)(CNC(=O)CCCO)c1cccc(OC)c1`, the Potency result is “inactive”.

For the molecule `CC(C)(C)c1cc([N+](=O)[O-])cc([N+](=O)[O-])c1O`, the Potency result is “inactive”.

Regarding `Cc1cnc2c(C(=O)O)c(Cl)ccc2c1`, the Potency entry is “inactive”.

As to `CC[C@H](C)[C@H]1O[C@]2(C=C[C@@H]1C)C[C@@H]1C[C@@H](C/C=C(\C)[C@@H](O[C@H]3C[C@H](OC)[C@@H](O[C@H]4C[C@H](OC)[C@@H](O)[C@H](C)O4)[C@H](C)O3)[C@@H](C)/C=C/C=C3\CO[C@@H]4[C@H](O)C(C)=C[C@@H](C(=O)O1)[C@]34O)O2`, the Potency entry was “inactive”.

Turning to `CC(C)C(=O)Cl`, the Potency result was “inactive”.

`CCOc1ccc(C(C)(C)COCc2cccc(Oc3ccccc3)c2)cc1`: the Potency result is “inactive”.

On to `O=[Se]=O`, for which the Potency result is “inactive”.

Consider `O=C(N[C@H]1N=C(c2ccccc2F)c2cccc3c2N(CC3)C1=O)c1cc2ccccc2[nH]1`, for which the Potency was 8.74 µM (active).

As to `N#Cc1cc(I)c(O)c(I)c1`, the Potency result was “inactive”.

With `ClSC(Cl)(Cl)Cl`, the Potency result was “inactive”.

On to `CCOP(=S)(OCC)Oc1cc(C)nc(N(CC)CC)n1`, for which the Potency result was “inactive”.

Consider `Nc1ccc2c(c1)Cc1ccccc1-2`, for which the Potency result was “inactive”.

For `C[C@@H]1CC2=CC(=O)CC[C@@H]2[C@H]2CC[C@@]3(C)[C@@H](CC[C@]3(C)O)[C@@H]21`, the Potency entry was “inactive”.

Consider `COC(=O)c1ccccc1S(=O)(=O)NC(=O)N(C)c1nc(C)nc(OC)n1`, for which the Potency entry is “inactive”.

In the case of `CC(Cc1ccccc1)NCc1ccccc1Cl` (stereo not given), the Potency entry was “inactive”.

On to `CNN`, for which the Potency entry was “inactive”.

Consider `C=C1C[C@@H]2[C@H](CC[C@]3(C)C(=O)CC[C@@H]23)[C@@]2(C)C=CC(=O)C=C12`, for which the Potency entry is “inactive”.

With `C=CCOC(C)=O`, the Potency entry was “inactive”.

Turning to `Cc1ccc(-c2c(Cl)nc(C#N)n2S(=O)(=O)N(C)C)cc1`, the Potency entry is “inactive”.

Take `FC(F)OC(F)(F)C(F)Cl` (stereo not given): the Potency result was “inactive”.
